SMILES strings stand for the structures. About 83,000 compounds went through this panel and 20% of them were active in at least one assay; those are over-represented in the sample as a whole.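 The test compound was applied at a single concentration to cells in 96-well plates for 48 hours, and percent growth was recorded.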 Unmarked numbers belong to inactive results. Calls of active or inactive are those of the source. Rule for the calls: active = growth percent below 10; inactive = the rest.

In the experiment the test system is HOP-92 NSCLC. As to the kind of experiment: NCI-60 one-dose screen, 48 h (100 = growth as untreated, 0 = no growth, -100 = all killed). The settings on record: 10 µM unless noted.
`COc1nc(Nc2cccc(C(F)(F)F)c2)nc(OC)n1`: the growth was 92.4%.
As for `N#Cc1ccc2nc[nH]c2c1`, the figure is 101%; as for `CCN(CC)c1ccc2nc3ccc(N=Nc4ccc(N(C)C)cc4)cc3[n+](-c3ccccc3)c2c1`, -14.6% (active); as for `CC1(c2ccccc2)CO1` (stereo not drawn), 95.7%.
As for `Cc1cc(Cl)cc(Cc2cc(Cl)cc(C)c2O)c1O`, the figure is -33% (active); as for `CC1(C)OC2C(CO)OC(n3ccc(=O)[nH]c3=O)C2O1` (stereo not drawn), 82.8%; as for `Nc1ncnc(Nc2ccccc2)n1`, 84.5%.
In the case of `CC(C)(C)NCCC(O)c1cc(C(F)(F)F)nc2c(C(F)(F)F)cccc12` (stereo not drawn), the growth was 40.2%.
With `CN1CCCN(C(c2ccccc2)c2ccc(Cl)cc2)CC1` (stereo not drawn), the growth was 60.4%.
Then `CCOC(C=O)OCC`, with 95.8%; and `C=C1CC2(OC1=O)C(=O)N(C)c1ccc(I)cc12` (stereo not drawn), with -95.7% (active).
Turning to `C=COC(=O)C(C)(C)C`, the growth is 71.7%.
On to `O=C(OCc1ccccc1)n1nnc2ccccc21`, for which the growth was 116%.
For `C/C(O)=C(/C=N/C(=S)Nc1ccccc1)C(=O)Nc1ccccc1C`, the growth is 92.6%.
As for `CC(=O)Nc1ccc(/C=C2\SC(=S)N(/C=C(\C(C)=O)C(N)=O)C2=O)cc1`, the figure is 68.2%; as for `CC(C)C1CCC(C)C(O)C1` (stereo not drawn), 102%.
As for `CC1(C)CCC(C)(C)NC(=S)N1`, the growth was 107%.
Then `Nc1ccc2ccccc2c1-c1c(N)ccc2ccccc12`, with 52.9%; and `CCOC(OCC)C(=O)c1ccccc1`, with 41.3%; and `COc1ccc2c(c1)Nc1ccccc1S2`, with 78.5%.
Then `C=CC(=O)OC1CCC(C(C)(C)CC)CC1` (stereo not drawn), with 115%; and `CCOC(=O)c1c(C)[nH]c(C)c1C=O`, with 81.9%.
In the case of `CCC12OC(COc3ccccc3)CN1CCN2c1ccccc1` (stereo not drawn), the growth was 96.9% [100 µM].
Then `CCOC(=O)N[C@H]1CCc2cc(OC)c(OC)c(OC)c2-c2ccc(SC)c(=O)cc21`, with 29.4%.
As for `CCCCCCCCCCCCCCCCOc1ccccc1NC(=O)CC(C)=O`, the figure is 96.4%; as for `Cc1nc(C)c(C(=O)O)cc1C(=O)O`, 103%; as for `Nc1ccn(C2CC(N)C(CO)O2)c(=O)n1` (stereo not drawn), 95.7%.
As for `CCCNS(=O)(=O)c1ccc(Cl)cc1`, the growth is 104%.
As for `Clc1cccc(Cl)c1CSc1nc2ccccc2n2cccc12`, the figure is 94%.
Then `Cc1cc(C(=O)c2ccccc2)cc(C)c1O`, with 74.3%; and `CSCCC(NC(=O)C(Cl)Cl)C(=O)O` (stereo not drawn), with 85.2%; and `CSCC[C@@H]1C(=O)N(C)[C@H](C(C)(C)C)N1C(=O)c1ccccc1`, with 108%.
`ON1CCCC1`: the growth was 92.4%.
As for `CC(C)N(C(=O)c1ccccc1)C(C)C`, the figure is 97.8%; as for `CC(=O)c1cccc(N(C)S(=O)(=O)c2ccc(C)cc2)c1`, 72.3%; as for `O=C(Nc1c(Cl)cc(Cl)cc1Cl)ON=C1CCCCC1`, 132%.
As for `CCCCCCCCCCC(=O)CCCCCCCCCC`, the figure is 148%; as for `Cc1c(-c2ccc(C3CCCCC3)cc2)nc2ccc(F)cc2c1C(=O)O`, 83.3%.

The record behind these values is PubChem BioAssay (NCI).
